PubChem BioAssay AID2330 (Broad Institute, 2010)
Hit rate of the full screen: of about 37,000 compounds, about 2,800 (7.6%) were called active. Inconclusive results (about 1%) are left out. Cut-off read from the data, not from the text of the source: active = inhibition above about 80%; inconclusive = no clear call, values can overlap the other calls; inactive = below that. The full list was thinned out, with actives kept by preference.

Experiment: NOMO-1 AML cell viability reduction, primary screen, STK33 inhibitor project, CellTiter-Glo luminescence (AID 2330)
Settings: NOMO-1 AML viability, 72 h, stronger effect = higher value, concentration not given here

Row | SMILES | inhibition
1 | COc1ccc(NC(=O)N(C)C[C@@H]2Oc3ccc(NC(=O)CCCN(C)C)cc3CC(=O)N([C@H](C)CO)C[C@H]2C)cc1 | -16.5% (inactive)
2 | COc1ccc(NC(=O)N(C)C[C@H]2Oc3ccc(NC(=O)NC(C)C)cc3CC(=O)N([C@H](C)CO)C[C@H]2C)cc1 | 3.6% (inactive)
3 | Cc1ccc(S(=O)(=O)Nc2ccc3c(c2)C(=O)N([C@@H](C)CO)C[C@H](C)[C@H](CN(C)C(=O)Nc2ccc(C(F)(F)F)cc2)O3)cc1 | 4.18% (inactive)
4 | C[C@H]1CN([C@@H](C)CO)C(=O)c2cccc(NC(=O)Nc3ccc(C(F)(F)F)cc3)c2O[C@@H]1CN(C)Cc1ccccc1 | 72.2% (inactive)
5 | C[C@H]1CN([C@@H](C)CO)C(=O)Cc2cc(NC(=O)C3CC3)ccc2O[C@@H]1CN(C)C(=O)NC1CCCCC1 | -0.0688% (inactive)
6 | Cc1noc(C)c1S(=O)(=O)Nc1cccc2c1O[C@H](CN(C)Cc1ccc(C(F)(F)F)cc1)[C@H](C)CN([C@@H](C)CO)C2=O | 11.5% (inactive)
7 | COc1ccc(S(=O)(=O)N(C)C[C@H]2Oc3ccc(NS(=O)(=O)c4ccc(C)cc4)cc3CC(=O)N([C@@H](C)CO)C[C@@H]2C)cc1 | 16.4% (inactive)
8 | C[C@H]1CN([C@@H](C)CO)C(=O)c2cc(NC(=O)Cc3cn(C)c4ccccc34)ccc2O[C@H]1CN(C)CC1CCCCC1 | 15% (inactive)
9 | COc1ccc(S(=O)(=O)N(C)C[C@H]2Oc3ccc(NS(C)(=O)=O)cc3C(=O)N([C@H](C)CO)C[C@H]2C)cc1 | -0.557% (inactive)
10 | O=c1n(Cc2ccccc2)c2ccccc2n1Cc1ccccc1 | 23% (inactive)
11 | C=CCn1c(SCc2nc3ccccc3[nH]2)nnc1-c1cccc(C)c1 | 1.23% (inactive)
12 | COc1ccc(OC(C)C(=O)Nc2ccc(OC)c(OC)c2)cc1 (stereo not given) | -22% (inactive)
13 | O=C(O)CCSc1nnc2c(n1)[nH]c1ccccc12 | 16.8% (inactive)
14 | Cc1cccc(C)c1NC(=O)C(C)N(c1ccc(Cl)cc1)S(C)(=O)=O (stereo not given) | -16.6% (inactive)
15 | CC(=O)N[C@@H](C(=O)O[C@H]1CCC(C)(C)[C@@H]2CCC3=C(COC3=O)[C@@]12C)C(C)C | 25.2% (inactive)
16 | C[C@H](CO)N1C[C@H](C)[C@H](CN(C)C(=O)NC2CCCCC2)Oc2ccc(NC(=O)c3ccncc3)cc2CC1=O | -3.17% (inactive)
17 | C[C@H](CO)N1C[C@H](C)[C@H](CN(C)S(=O)(=O)c2cn(C)cn2)Oc2c(NC(=O)c3ccncc3)cccc2C1=O | 29.1% (inactive)
18 | COc1cc(O)c2c(=O)c(O[C@@H]3O[C@@H](CO)[C@H](O)[C@H]3O[C@@H]3O[C@@H](C)[C@H](O)[C@@H](O)[C@H]3O)c(-c3ccc(O)cc3)oc2c1 | 16.7% (inactive)
19 | C[C@H]1CN([C@@H](C)CO)C(=O)c2cccc(NC(=O)Nc3ccccc3)c2O[C@H]1CN(C)Cc1ccc(Oc2ccccc2)cc1 | 18.8% (inactive)
20 | C=C1C(=O)OC2/C=C(\C)CC3C=C(CC/C=C(\C)CCC12)C(=O)O3 (stereo not given) | 114% (active)
21 | C[C@@H]1CN([C@@H](C)CO)C(=O)Cc2cc(NC(=O)Nc3ccc4c(c3)OCO4)ccc2O[C@@H]1CN(C)CC1CCCCC1 | 88.2% (active)
22 | COc1ccc(C(=O)CSc2nc3ccc(OC)cc3[nH]2)cc1 | 3.9% (inactive)
23 | Cc1ccc(S(=O)(=O)N(C)C[C@H]2Oc3ccc(NC(=O)C4CC4)cc3C(=O)N([C@H](C)CO)C[C@H]2C)cc1 | 32.5% (inactive)
24 | C[C@@H]1CN([C@H](C)CO)C(=O)c2cccc(NS(=O)(=O)c3ccc(Cl)cc3)c2O[C@@H]1CN(C)Cc1ccc(Cl)c(Cl)c1 | 33.7% (inactive)

Row | SMILES | inhibition
25 | C[C@H]1O[C@@H](O[C@H]2[C@@H](O)C[C@H](O[C@H]3[C@@H](O)C[C@H](O[C@H]4CC[C@]5(C)C6C[C@@H](O)[C@]7(C)[C@@H](C8=CC(=O)OC8)CC[C@]7(O)C6CC[C@@H]5C4)O[C@@H]3C)O[C@@H]2C)C[C@H](O)[C@@H]1O (stereo not given in full) | 112% (active)
26 | C[C@H]1CN([C@@H](C)CO)C(=O)Cc2cc(NC(=O)Nc3ccc(C(F)(F)F)cc3)ccc2O[C@H]1CN(C)Cc1ccc(C(=O)O)cc1 | 12.6% (inactive)
27 | C[C@@H]1CN([C@@H](C)CO)C(=O)c2cccc(NC(=O)CCCCCC(=O)Nc3ccccc3N)c2O[C@@H]1CN(C)CC1CCCCC1 | 125% (active)
28 | CC[C@H]1CN2CCc3cc(OC)c(OC)cc3[C@@H]2C[C@@H]1C[C@H]1NCCc2cc(OC)c(OC)cc21 | 144% (active)
29 | C[C@@H]1CN([C@@H](C)CO)C(=O)c2cccc(NC(=O)Nc3ccc(F)cc3)c2O[C@H]1CN(C)C(=O)Nc1ccc(F)cc1 | -5.44% (inactive)
30 | CCCn1c2ccccc2c2nnc(SCC(=O)Nc3cccc4ccccc34)nc21 | 9.77% (inactive)
31 | Cc1nnc(SCC(=O)Nc2cc(Cl)ccc2C)s1 | 22.1% (inactive)
32 | COc1ccc(OC)c(NC(=O)CSc2n[nH]c(-c3ccncc3)n2)c1 | 14.4% (inactive)
33 | CCOC(=O)c1nnn(-c2nonc2-n2cccc2)c1CN1CCOCC1 | 24.9% (inactive)
34 | C[C@@H]1CN([C@H](C)CO)C(=O)c2cccc(NS(=O)(=O)c3cn(C)cn3)c2O[C@H]1CN(C)Cc1ccc(C(=O)O)cc1 | -16.7% (inactive)
35 | Nc1nnc(SCC(=O)Nc2ccc(F)c(Cl)c2)s1 | 10% (inactive)
36 | C[C@H](CO)N1C[C@H](C)[C@H](CN(C)C)Oc2ccc(NC(=O)Nc3ccc(F)cc3)cc2CC1=O | -3.06% (inactive)
37 | COc1ccc(NC(=O)Nc2ccc3c(c2)C(=O)N([C@H](C)CO)C[C@H](C)[C@@H](CN(C)C(=O)NC2CCCCC2)OCCCC[C@@H](C)O3)cc1 | -9.45% (inactive)
38 | COc1cc(C(C)=O)ccc1OCC(O)Cn1nc(C)cc1C (stereo not given) | 10.2% (inactive)
39 | COc1cc(OC)cc(C2C(C#N)=C(N)OC(N)=C2C#N)c1 | 38.6% (inactive)
40 | C[C@H]1CN([C@@H](C)CO)C(=O)Cc2cc(NC(=O)CCCN(C)C)ccc2O[C@@H]1CN(C)Cc1ccc(-c2ccccc2)cc1 | 24.3% (inactive)
41 | O=C(OCC1OC(Oc2ccc(O)cc2COC(=O)C2(O)C(O)CCC(O)C2O)C(O)C(O)C1O)c1ccccc1 (stereo not given) | 17% (inactive)
42 | O=C(NCCN1CCCCC1)Nc1cccc(Cl)c1 | 6.03% (inactive)
43 | COc1ccc(OC)c(NC(=O)Cn2cc(C(=O)C3CC3)c3ccccc32)c1 | -2.38% (inactive)
44 | COc1ccc(NC(=O)Nc2ccc3c(c2)CC(=O)N([C@H](C)CO)C[C@H](C)[C@H](CN(C)S(=O)(=O)c2ccccc2)O3)cc1 | 57.6% (inactive)
45 | Cc1ccc2nc(-c3ccncc3)cc(C(=O)NCc3ccccn3)c2c1 | 53.9% (inactive)
46 | COc1ccc(NC(=O)c2ccc(OCC(=O)Nc3ccccc3F)cc2)cc1Cl | 19.2% (inactive)
47 | C[C@@H]1CN([C@@H](C)CO)C(=O)c2cc(NS(=O)(=O)c3ccccc3)ccc2O[C@@H]1CN(C)Cc1ccc(C(=O)Nc2ccccc2N)cc1 | 110% (active)
48 | COc1ccc(S(=O)(=O)Nc2ccc3c(c2)C(=O)N([C@@H](C)CO)C[C@H](C)[C@H](CN(C)Cc2ccc(C(F)(F)F)cc2)O3)cc1 | 50.5% (inactive)

Row | SMILES | inhibition
49 | C[C@H](CO)N1C[C@H](C)[C@H](CN(C)C(=O)Nc2ccc(C(F)(F)F)cc2)Oc2ccc(NC(=O)Nc3ccccc3)cc2C1=O | 85.9% (active)
50 | S=C(NCC1CC1)Nc1ccc(Cl)cc1 | 34.8% (inactive)
51 | Cc1ccc(C)c(OCC(=O)Nc2ccccc2C#N)c1 | 15.4% (inactive)
52 | COCc1nc2c([nH]1)C(c1ccccc1COc1ccc(Cl)cc1)C(C#N)=C(N)O2 (stereo not given) | 111% (active)
53 | C[C@H](CO)N1C[C@H](C)[C@H](CN(C)Cc2ccc(-c3ccccc3)cc2)Oc2ccc(NS(=O)(=O)c3ccccc3)cc2C1=O | 93.2% (active)
54 | COc1ccc(CCn2c(C)nc(=O)c(-c3ccccc3)c2C)cc1OC | 2.96% (inactive)
55 | CCOC(=O)c1cnc2cc(C(F)(F)F)ccc2c1N1CCCCCC1 | 13.2% (inactive)
56 | Cc1cccc(NC(=O)CSc2nnc(-c3ccccc3)n2C2CCCCC2)c1C | 22.3% (inactive)
57 | C[C@H]1CN([C@@H](C)CO)C(=O)c2cc(NC(=O)c3ccncc3)ccc2O[C@H]1CN(C)Cc1ccc(C(=O)Nc2ccccc2N)cc1 | 107% (active)
58 | COC(=O)c1ccc(NCc2cc(O)ccc2O)cc1 | 96.2% (active)
59 | COC(=O)c1ccccc1NC(=O)CNS(=O)(=O)c1cc(Cl)ccc1Cl | -6.45% (inactive)
60 | C[C@@H]1CN([C@@H](C)CO)C(=O)c2cc(NC(=O)Nc3cccc4ccccc34)ccc2O[C@@H]1CN(C)C(=O)Nc1cccc2ccccc12 | 76.6% (inactive)
61 | COC(=O)C1=C(C)Nc2c(c(=O)n(C)c(=O)n2C)C1c1cccc(OCc2ccccc2)c1 (stereo not given) | 7.28% (inactive)
62 | C[C@@H]1CN([C@H](C)CO)C(=O)Cc2cc(NC(=O)Nc3ccc(C(F)(F)F)cc3)ccc2O[C@H]1CN(C)Cc1ccc(-c2ccccc2)cc1 | 128% (active)
63 | C[C@@H]1CN([C@@H](C)CO)C(=O)Cc2cc(NC(=O)Nc3ccccc3)ccc2O[C@@H]1CN(C)S(=O)(=O)c1ccc(F)cc1 | 14.1% (inactive)
64 | O=C(CN(C1CCCCC1)S(=O)(=O)c1ccc(Cl)cc1)Nc1ccccc1C(F)(F)F | 25.5% (inactive)
65 | Cc1noc(C)c1NC(=O)Nc1ccc2c(c1)C(=O)N([C@H](C)CO)C[C@H](C)[C@@H](CN(C)Cc1ccc3c(c1)OCO3)OCCCC[C@@H](C)O2 | 0.0539% (inactive)
66 | C[C@@H]1CN([C@H](C)CO)C(=O)Cc2cc(NS(=O)(=O)c3ccc(Cl)cc3)ccc2O[C@@H]1CN(C)S(=O)(=O)c1ccc(Cl)cc1 | 19.9% (inactive)
67 | Cc1noc(C)c1NC(=O)N(C)C[C@@H]1Oc2ccc(NS(C)(=O)=O)cc2C(=O)N([C@@H](C)CO)C[C@@H]1C | -15.6% (inactive)
68 | C[C@H]1CN([C@@H](C)CO)C(=O)Cc2cc(NS(=O)(=O)c3ccc(Cl)cc3)ccc2O[C@@H]1CN(C)S(=O)(=O)c1ccccc1 | 48.5% (inactive)
69 | Cc1ccc2nc(C)c3c(c2c1)N(c1ccccc1)CC3 | 122% (active)
70 | COc1ccc(NC(=O)Nc2ccc3c(c2)CC(=O)N([C@H](C)CO)C[C@H](C)[C@H](CN(C)Cc2ccncc2)O3)cc1 | -3.73% (inactive)
